The values below come from the supplement of paper PMC9446081.

Out of some 39,000 compounds screened, about 220 (0.56%) showed activity. The entries come from a sample that favours actives as a whole. A number with no mark means an inactive call.
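Further: Wild-type cells incubated without shaking, value is the mean of two biological replicates.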

The assay concerns Escherichia coli K-12 BW25113. Briefly: relative growth (OD600 normalised to plate interquartile mean) (fraction); higher = less growth inhibition, active = 0.2 or less. As to conditions: 50 µM; LB; incubation time: overnight (16-24 h).
`CCCNC(=O)N1CC[C@]2(CC1)CN([C@@H](CO)c1[nH]c3cc(ccc3c12)OC)C(=O)CN1CCOCC1`: the relative growth was 0.998.

`Cc1cn([C@H]2C[C@H](O)[C@@H](CO)O2)c(=O)[nH]c1=O`: the relative growth was 1.03.

With `C[C@@H]1CN([C@H](C)CO)C(=O)c2cc(NC(=O)C3CCCCC3)ccc2O[C@@H](C)CCCCO[C@@H]1CN(C)S(=O)(=O)c1cccs1`, the relative growth is 0.933.

Regarding `CCCN(C)C[C@@H]1OCCCC[C@@H](C)Oc2ccc(NC(=O)Nc3ccc4c(c3)OCO4)cc2C(=O)N([C@H](C)CO)C[C@H]1C`, the relative growth is 1.03.

On to `C=CC1=C(C(=O)O)N2C(=O)[C@@H](NC(=O)/C(=N/O)c3csc(N)n3)[C@H]2SC1`, for which the relative growth was 0.0336 (active).

`C[C@H]1CN([C@@H](C)CO)S(=O)(=O)c2ccc(-c3cncnc3)cc2O[C@@H]1CN(C)C(=O)NC1CCCC1`: the relative growth is 1.

For `COC[C@H]1CN(C(=O)c2cccc(OC)c2)N1`, the relative growth is 1.01.

Consider `CC1(C)S[C@H]2[C@@H](NC(=O)[C@@H](N)c3ccccc3)C(=O)N2[C@@H]1C(=O)O`, for which the relative growth was 1.01.

Consider `CC[N+](C)(CC)Cc1ccccc1`, for which the relative growth was 0.993.

`C[C@H]1CN([C@@H](C)CO)C(=O)c2cccc(NC(=O)C3CC3)c2O[C@@H]1CN(C)S(=O)(=O)c1ccc(Cl)cc1`: the relative growth is 1.

In the case of `NC1CCN(Cc2ccccc2)CC1`, the relative growth was 1.09.

Turning to `C[C@H]1CN([C@@H](C)CO)S(=O)(=O)c2ccc(C3=CCCCC3)cc2O[C@H]1CN(C)Cc1cncnc1`, the relative growth is 1.02.

As for `NCC1OC(OC2C(N)CC(N)C(OC3OC(CO)C(O)C(N)C3O)C2O)C(O)C(O)C1O.O=S(=O)(O)O` (stereo unspecified), the relative growth was 0.982.

In the case of `COc1ccc(S(=O)(=O)Nc2ccc3c(c2)C(=O)N([C@H](C)CO)C[C@H](C)[C@H](CN(C)C(=O)Nc2ccccc2)OCCCC[C@@H](C)O3)cc1`, the relative growth is 0.996.

Take `C[C@H]1CN([C@@H](C)CO)C(=O)c2cc(NC(=O)Nc3ccc(F)cc3)ccc2O[C@H]1CN(C)S(C)(=O)=O`: the relative growth is 1.02.

On to `COc1ccc(S(=O)(=O)N(C)C[C@H]2Oc3c(NC(=O)C4CC4)cccc3C(=O)N([C@H](C)CO)C[C@@H]2C)cc1`, for which the relative growth was 0.992.

As for `C[C@H]1CCCCO[C@H](CN(C)Cc2ccccc2)[C@@H](C)CN([C@@H](C)CO)C(=O)c2cc(NC(=O)Nc3cccc4ccccc34)ccc2O1`, the relative growth was 0.996.

Turning to `Cc1noc(C)c1S(=O)(=O)Nc1ccc2c(c1)CC(=O)N([C@H](C)CO)C[C@H](C)[C@H](CN(C)S(=O)(=O)c1c(C)noc1C)O2`, the relative growth is 1.01.

On to `CC(C)(O/N=C(\C(=O)N[C@@H]1C(=O)N2C(C(=O)O)=C(C[N+]3(CCNC(=O)c4ccc(O)c(O)c4Cl)CCCC3)CS[C@H]12)c1csc(N)n1)C(=O)O`, for which the relative growth is 0.0469 (active).

As for `C[C@H]1CN([C@@H](C)CO)C(=O)c2cc(NC(=O)Cc3ccccc3)ccc2O[C@@H]1CN(C)S(=O)(=O)c1cccs1`, the relative growth was 0.993.

`C[C@H](CO)N1C[C@H](C)[C@H](CN(C)C(=O)Nc2ccc(C(F)(F)F)cc2)Oc2ccc(NS(=O)(=O)c3ccc(F)cc3)cc2C1=O`: the relative growth is 0.994.

Take `CN1CCN(CC(=O)N2c3ccccc3C(=O)Nc3cccnc32)CC1.Cl.Cl`: the relative growth was 1.08.

On to `Cc1ccc(S(=O)(=O)N2C[C@@H](O)COC[C@H]3O[C@H](CC(=O)N[C@H]4CCN(Cc5ccccc5)C4)CC[C@@H]32)cc1`, for which the relative growth was 1.01.

With `O=C1C=CC(=O)N1`, the relative growth was 0.0291 (active).

In the case of `C[C@H]1CN([C@@H](C)CO)C(=O)c2c(c3ccccc3n2C)-c2ccccc2CO[C@@H]1CN(C)Cc1cccc(F)c1`, the relative growth was 0.962.

Turning to `CC1(C)S[C@@H]2[C@H](NC(=O)[C@H](N)c3ccc(O)cc3)C(=O)N2[C@H]1C(=O)O`, the relative growth is 0.516.

As for `C=CC1=C(C(=O)O)N2C(=O)[C@@H](NC(=O)/C(=N\O)c3csc(N)n3)[C@H]2SC1`, the relative growth is 0.0321 (active).

Take `Cc1noc(C)c1NC(=O)N(C)C[C@@H]1Oc2c(NC(=O)Nc3ccc(C(F)(F)F)cc3)cccc2C(=O)N([C@@H](C)CO)C[C@@H]1C`: the relative growth was 0.943.

For `C[C@@H]1CCCCO[C@H](CN(C)C(=O)NC2CCCCC2)[C@@H](C)CN([C@H](C)CO)C(=O)c2cc(NS(=O)(=O)c3ccccc3)ccc2O1`, the relative growth is 0.983.

As for `Cc1ccc(S(=O)(=O)N(C)C[C@@H]2OCCCC[C@@H](C)Oc3ccc(NC(=O)Nc4c(C)noc4C)cc3C(=O)N([C@H](C)CO)C[C@@H]2C)cc1`, the relative growth is 1.

Take `NC[C@@H]1O[C@H](O[C@H]2[C@@H](O)[C@H](O[C@@H]3[C@@H](O)[C@H](N)C[C@H](N)[C@H]3O[C@@H]3O[C@H](CO)[C@@H](O)C[C@H]3N)O[C@@H]2CO)[C@H](N)[C@@H](O)[C@@H]1O[C@H]1O[C@H](CO)[C@@H](O)[C@H](O)[C@@H]1O`: the relative growth is 1.01.

On to `CO/N=C(\C(=O)N[C@@H]1C(=O)N2C(C(=O)O)=C(CSC(=O)c3ccco3)CS[C@H]12)c1csc(N)n1`, for which the relative growth was 0.0342 (active).

As for `Cc1noc(C)c1S(=O)(=O)N(C)C[C@H]1Oc2c(NC(=O)C3CCCCC3)cccc2C(=O)N([C@@H](C)CO)C[C@H]1C`, the relative growth was 1.01.

Take `COc1ccc(NC(=O)Nc2ccc3c(c2)CC(=O)N([C@H](C)CO)C[C@@H](C)[C@@H](CN(C)S(=O)(=O)c2c(C)noc2C)O3)cc1`: the relative growth was 0.969.

Turning to `COc1cc(O)cc(OC)c1OC`, the relative growth was 1.1.

For the compound `C[C@H](CO)N1C[C@H](C)[C@H](CN(C)C(=O)Nc2ccc(F)cc2)Oc2ncc(Br)cc2C1=O`, the relative growth is 0.974.

With `C[C@H](CO)N1C[C@H](C)[C@@H](CN(C)C(=O)NC2CCCCC2)Oc2ccc(NC(=O)Nc3cccc4ccccc34)cc2C1=O`, the relative growth was 1.04.

Regarding `C[C@@H]1CN([C@@H](C)CO)C(=O)Cc2cc(NC(=O)Nc3ccccc3)ccc2O[C@@H]1CN(C)Cc1ccc(Oc2ccccc2)cc1`, the relative growth was 0.967.

On to `C[C@@H]1CN([C@H](C)CO)C(=O)c2cc(NS(=O)(=O)c3ccc(F)cc3)ccc2O[C@@H](C)CCCCO[C@H]1CN(C)Cc1ccccc1`, for which the relative growth is 0.999.

In the case of `C[C@H](CO)N1C[C@H](C)[C@@H](CN(C)Cc2ccc3c(c2)OCO3)Oc2ccc(NC(=O)c3ccncc3)cc2CC1=O`, the relative growth is 1.01.

Turning to `CC(=O)N1C[C@@H]2C(=O)N(C)C3(CCN(S(=O)(=O)Cc4ccccc4)CC3)[C@H]2C1`, the relative growth was 0.958.

For `COc1cccnc1N`, the relative growth was 0.99.

`O=C(C[C@H]1C[C@H]2c3cc(NS(=O)(=O)c4ccc(F)cc4)ccc3O[C@H]2[C@H](CO)O1)NC1CCCC1`: the relative growth is 0.974.

As for `C[C@H](CO)N1C[C@H](C)[C@@H](CN(C)C)Oc2ccc(NS(C)(=O)=O)cc2CC1=O`, the relative growth was 0.983.

For the compound `Cc1cn([C@@H]2C[C@@H](O)[C@H](CO)O2)c(=O)[nH]c1=O`, the relative growth was 0.991.

Take `CCCc1nc2c(=O)n(C)c(=O)[nH]c2n1C`: the relative growth is 0.999.

In the case of `C[C@H]1CN([C@@H](C)CO)C(=O)c2cc(NC(=O)C3CC3)ccc2O[C@@H]1CN(C)S(=O)(=O)c1cn(C)cn1`, the relative growth is 0.941.

Take `C[C@@H]1CN([C@H](C)CO)C(=O)c2cc(NS(=O)(=O)c3ccccc3)ccc2O[C@@H](C)CCCCO[C@H]1CN(C)Cc1ccc(C(=O)O)cc1`: the relative growth is 1.

Regarding `Cc1cc(O)c(C(=O)NC(C(=O)NC2C(=O)N3C(C(=O)O)=C(CSc4nnnn4C)CSC23)c2ccc(O)cc2)cn1` (stereo unspecified), the relative growth was 0.0416 (active).

As for `Cc1noc(C)c1NC(=O)Nc1ccc2c(c1)C(=O)N([C@@H](C)CO)C[C@@H](C)[C@H](CN(C)C(=O)Nc1ccc(C(F)(F)F)cc1)OCCCC[C@H](C)O2`, the relative growth was 1.02.

On to `CCC(C)CCCCC(=O)NC(CCN)C(=O)NC(C(=O)NC(CCN)C(=O)NC1CCNC(=O)C(C(C)O)NC(=O)C(CCN)NC(=O)C(CCN)NC(=O)C(CC(C)C)NC(=O)C(Cc2ccccc2)NC(=O)C(CCN)NC1=O)C(C)O.O=S(=O)(O)O` (stereo unspecified), for which the relative growth is 0.0419 (active).

In the case of `C[C@H]1CN([C@@H](C)CO)C(=O)c2cc(NS(=O)(=O)c3cccs3)ccc2O[C@@H]1CN(C)Cc1ccc(Cl)c(Cl)c1`, the relative growth was 0.995.

Consider `c1n[nH]nc1SSc1cn[nH]n1`, for which the relative growth was 0.536.

Turning to `C[C@@H]1CCCCO[C@H](CN(C)Cc2ccc(C(F)(F)F)cc2)[C@H](C)CN([C@@H](C)CO)C(=O)c2cc(NS(=O)(=O)c3ccc(Cl)cc3)ccc2O1`, the relative growth is 1.03.

Regarding `C[C@H]1CCCCO[C@H](CN(C)C(=O)Cc2ccccc2)[C@@H](C)CN([C@@H](C)CO)C(=O)c2cc(NC(=O)c3ccccc3)ccc2O1`, the relative growth is 1.03.

For `C[C@@H]1CN([C@H](C)CO)C(=O)c2cccc(NC(=O)C3CC3)c2O[C@@H]1CN(C)S(=O)(=O)c1ccccc1`, the relative growth was 1.01.

`CC1C(NC(=O)C(=NOC(C)(C)C(=O)O)c2csc(N)n2)C(=O)N1S(=O)(=O)O` (stereo unspecified): the relative growth is 0.0499 (active).

With `Nc1c2c(nc3ccccc13)CCCC2`, the relative growth was 0.985.

As for `C=C1c2cccc(O)c2C(=O)C2=C(O)[C@]3(O)C(O)=C(C(N)=O)C(=O)[C@@H](N(C)C)[C@@H]3[C@@H](O)[C@H]12`, the relative growth was 0.225.

For the compound `C[C@@H]1CN([C@@H](C)CO)C(=O)c2cc(NS(=O)(=O)c3cn(C)cn3)ccc2O[C@H]1CN(C)S(C)(=O)=O`, the relative growth is 1.02.

With `C[N+](C)(C)CCCCCC[N+](C)(C)C.[Br-].[Br-]`, the relative growth is 0.862.

Take `CS(=O)(=O)N(CCC#N)Cc1ccco1`: the relative growth is 1.

`C[C@@H]1CN([C@H](C)CO)C(=O)CCCn2cc(nn2)CO[C@H]1CN(C)C(=O)C1CC1`: the relative growth is 1.02.

With `Nc1c2ccccc2nc2ccccc12`, the relative growth is 0.0461 (active).

In the case of `Cc1cn2nc([C@@H]3CCCCN3C(=O)c3cc(Cl)ccc3NS(C)(=O)=O)cc2nc1N1CC[C@H](N)C1`, the relative growth was 0.981.

Regarding `COc1ccc(S(=O)(=O)Nc2ccc3c(c2)C(=O)N([C@@H](C)CO)C[C@@H](C)[C@@H](CN(C)S(=O)(=O)c2cn(C)cn2)O3)cc1`, the relative growth was 0.994.

In the case of `C[C@@H]1CN([C@@H](C)CO)C(=O)c2cc(N(C)C)ccc2O[C@@H](C)CCCCO[C@@H]1CN(C)C(=O)Nc1ccc(C(F)(F)F)cc1`, the relative growth is 0.928.

As to `CN(C)[C@@H]1C(=O)[C@@H](C(=O)NCNCCCC[C@H](N)C(=O)O)C(=O)[C@@]2(O)C(=O)[C@@H]3C(=O)c4c(O)cccc4[C@@](C)(O)[C@H]3C[C@@H]12`, the relative growth was 0.977.

For the compound `C[C@H]1CN([C@@H](C)CO)C(=O)c2cc(-c3ccncc3)cnc2O[C@H]1CN(C)S(=O)(=O)c1ccccc1`, the relative growth is 1.01.

Regarding `O=c1[nH]cc(N2CCCCC2)c(=O)[nH]1`, the relative growth is 1.

With `CON=C1CN(c2nc3c(cc2F)c(=O)c(C(=O)O)cn3C2CC2)CC1CN.CS(=O)(=O)O` (stereo unspecified), the relative growth is 0.0419 (active).
